Assay [1] is described as follows: CCTE_Padilla_ZF_144hpf_TERATOSCORE: (Legacy) CCTE's 144 Hour Post-fertilization zebrafish Assay Teratoscore, Padilla Lab (AID 2283679; active = hit-call score of the fitted dose curve at least 0.9, where 1 is the maximum; inactive = score below 0.9;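 as to AC50: zebrafish embryos with chorions exposed by immersion from 6-8 hpf to 5 dpf with daily renewal; teratogenicity score from eye scoring of death hatching and malformations at 144 hpf; higher score means more developmental defects relative to DMSO baseline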). The gist of the method:
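Larvae scored by eye at 144 hpf for death, hatching and malformations after a day in clean Hanks'. Before that, daily-renewed exposure at 80 uM (0.4% DMSO, 26C) from roughly 6-8 hpf through 5 dpf, 4 embryos per chemical.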

The nature of assay [2]: Tanguay_ZF_120hpf_ActivityScore_legacy: (Legacy) Oregon State University Tanguay Lab 120 Hour Post-fertilization zebrafish Assay Score for Activity (AID 2283742).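 As to AC50: dechorionated Tropical 5D wild-type zebrafish embryos held singly per well.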 The gist of the method:
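Dechorionated 5D embryos, one per well, static exposure 6–120 hpf, 28C, sealed and dark; final DMSO 0.64% (vol/vol). Brightfield binary scoring of mortality plus 18 endpoints; gain-of-signal fit versus DMSO baseline.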

Assay [3] is described as follows: CEETOX_H295R_MTT_cell_viability: Viability Assessment in the CeeTox HT-H295R MTT Assay (AID 2283718; active = hit-call score of the fitted dose curve at least 0.9, where 1 is the maximum; inactive = score below 0.9;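 as to AC50: curve fitted both ways so AC50 may mark viability loss or gain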). The gist of the method: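 Human H295R adrenal cells, prestimulated 48 h with 10 uM forskolin, were exposed 48 h to chemicals in 0.1% DMSO. Viability was measured in the same wells by MTT (0.5 mg/ml, 4 h, 37 C), absorbance 570/650 nm, as percent of controls.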
Assay [4] can be described thus: Tanguay_ZF_120hpf_TR_legacy: (Legacy) Oregon State University Tanguay Lab 120 Hour Post-fertilization zebrafish Assay for Touch Response (AID 2283667). The gist of the method:
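Binary touch-response call at 120 hpf, analysed as gain of signal versus DMSO baseline. Wild-type 5D larvae, static exposure at 28C, 0.64% DMSO final; 5uM trimethyltin chloride as positive control.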

Assay [5] is described as follows: STM_H9_CystineISnorm_perc: Stemina devTOX quickPredict H9 human embryonic stem cell (hESC)-based Assay for Cystine (CYSS) Metabolite Biomarker, Normalized (AID 2283713; active = hit-call score of the fitted dose curve at least 0.9, where 1 is the maximum; inactive = score below 0.9). The gist of the method:
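Cells are held undifferentiated and treated for 72h, receiving fresh medium with compound every 24h. Cystine secreted during the final day is quantified by UPLC-HRMS against a labeled spike-in, then expressed relative to the DMSO vehicle median.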

Assay [6] can be described thus: STM_H9_OrnCyssISnorm_ratio: Stemina devTOX quickPredict H9 human embryonic stem cell (hESC)-based Assay for Ornithine (ORN):Cystine (CYSS) Ratio (AID 2283714). The gist of the method: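 UPLC-HRMS of spent media: ORN/CYSS ratio of internal-standard-normalized percentages, DMSO (0.1%) baseline. Pluripotent H9 hESCs, 72h exposure, daily re-dosing with fresh media; last 24h media collected.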

Consider 25 molecules from PubChem BioAssay (EPA / NIEHS).

Inconclusive results are not listed. Activity calls are given as the source filed them. The calls were made as follows, unless noted: active = hit-call score of the fitted dose curve at least 0.9, where 1 is the maximum; inconclusive = response in the unintended direction; inactive = score below 0.9.

On to `CCCOc1sc(C(=O)N2CCC(c3cc(CN)ccc3F)CC2)c(C)c1Br`, for which the half-maximal activity concentration (AC50) (usually the concentration giving half of the maximal activity seen) in assay [1] was 57.5 µM (active). Also, the molecule was classed as inactive in assay [2].

For `COCC(C)O` (stereo not given), the outcome in assay [1] and in assay [2] was inactive.

Regarding `CCCOC(=O)c1ccc(O)cc1`, the figures for the concentration at half-maximal activity (AC50) in assay [1] and in assay [2] were 14.9 µM (active) and 43.3 µM (active), respectively. Moreover, the molecule was called inactive in assay [3].

As for `CC[C@H](C)[C@@H](C(=O)O)n1sc2ccccc2c1=O`, the molecule was classed as inactive in assay [2].

Turning to `CC(C)CCCCCCOC(=O)CCCCC(=O)OCCCCCCC(C)C`, the outcome in assay [2] was inactive.

Consider `COC(=O)CCCCC(=O)OC`, for which the outcome in assay [3] and in assay [2] was inactive.

For the molecule `CCCCCCCCCCCCCCCS(=O)(=O)Oc1ccccc1`, the outcome in assay [3] and in assay [2] was inactive.

As to `OCCC(F)(F)C(F)(F)C(F)(F)C(F)(F)C(F)(F)C(F)(F)C(F)(F)C(F)(F)F`, the molecule was classed as inactive in assay [1] and in assay [2].

With `CCc1nn(C2CCCCC2)c2cc(C3(C#N)CCC(C(=O)O)CC3)ccc12` (stereo not given), the AC50 is 0.263 µM (active) in assay [1] and 0.421 µM (active) in assay [2]. The call in assay [3] was inactive.

`CCCCCCCCC(=O)O`: the call in assay [3] and in assay [2] was inactive.

Take `CCCCCCCC(=O)O`: the result in assay [2] was inactive.

For `CCCCC(CC)COC(=O)CCCCC(=O)OCc1ccccc1` (stereo not given), the call in assay [2] was inactive.

Consider `CC(C)(C)CC(C)(C)c1ccc(O)c(-n2nc3ccccc3n2)c1`, for which the result in assay [4] and in assay [2] was inactive.

As for `CC(=O)CC(C)(C)O`, the molecule was classed as inactive in assay [1] and in assay [2].

For `C[C@@H]1C[C@H]2[C@@H]3CCC4=CC(=O)C=C[C@]4(C)[C@@]3(F)[C@@H](O)C[C@]2(C)[C@@]1(O)C(=O)COP(=O)(O)O`, the molecule was called inactive in assay [1], in assay [5], in assay [6], in assay [3] and in assay [2].

As for `CCCCC(CC)COC(=O)CCCCC(=O)OCC(CC)CCCC` (stereo not given), the call in assay [4], in assay [1] and in assay [2] was inactive.

With `CCC(C)(C)C1CCC(O)CC1` (stereo not given), the molecule was classed as inactive in assay [4], in assay [1] and in assay [2].

For `CCCCCCC(=O)O`, in assay [2], the result was inactive.

Turning to `OC1CCC(C2CCCCC2)CC1` (stereo not given), the half-maximal activity concentration (AC50) in assay [1] is 87.6 µM (active). Also, the call in assay [2] was inactive.

Turning to `OC1CCCCC1`, the molecule was classed as inactive in assay [4], in assay [1] and in assay [2].

For the molecule `CN(C)C=O`, the result in assay [5] was inactive.

As for `Cc1cc(CCN2CCN(c3nsc4ccccc34)CC2)cc2c1NC(=O)CC2(C)C`, the half-maximal activity concentration (AC50) in assay [1] was 1.64 µM (active); in assay [5], 8.41 µM (active); in assay [6], 7.94 µM (active); in assay [3], 11.1 µM (active); in assay [2] it was 3.78 µM (active).

For `CCCCCCCCOC(=O)CCCCCCCCC(=O)OCCCCCCCC`, the call in assay [4], in assay [1] and in assay [2] was inactive.

On to `OCCC(F)(F)C(F)(F)C(F)(F)C(F)(F)C(F)(F)C(F)(F)F`, for which the molecule was classed as inactive in assay [1] and in assay [2].

Regarding `CCOC(=O)CC(O)(CC(=O)OCC)C(=O)OCC`, the molecule was classed as inactive in assay [2].
